Assays:
Assay in all cases: SELEX-seq (CSI, HT-SELEX, round 3); SELEX-seq: 1x PBS (10 mM phosphate, 137 mM NaCl, 2.7 mM KCl) pH 7.6, 2.5 mM DTT, 50 ng/ul poly dI-dC, 0.1% BSA, 50 nM biotinylated bZIP (1:3 with partner for heterodimers), 100 nM library, room temperature, 1 h, 3 rounds; high values mean tight binding
Conditions in all cases: protein: recombinant;recombinant; copies: 1;1; dsDNA, one strand shown
BATF3;NFIL3 = target: T1, BATF3;NFIL3 (Homo sapiens;Homo sapiens, UniProt Q9NR55;Q16649 26-99;64-134, |)
T1 sequence 1: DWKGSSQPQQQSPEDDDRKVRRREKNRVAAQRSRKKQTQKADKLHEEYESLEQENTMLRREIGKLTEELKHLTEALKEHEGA
T1 sequence 2: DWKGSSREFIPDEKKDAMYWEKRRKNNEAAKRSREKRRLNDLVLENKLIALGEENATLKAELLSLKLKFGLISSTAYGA

CEBPE;CEBPE = target: T2, CEBPE;CEBPE (Homo sapiens;Homo sapiens, UniProt Q15744;Q15744 195-267;195-267, |)
T2 sequence 1: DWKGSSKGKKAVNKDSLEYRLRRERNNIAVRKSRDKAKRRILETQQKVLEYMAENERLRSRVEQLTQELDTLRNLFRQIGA
T2 sequence 2: T2 sequence 1

JUNB;CEBPE = target: T3, JUNB;CEBPE (Homo sapiens;Homo sapiens, UniProt P17275;Q15744 259-332;195-267, |)
T3 sequence 1: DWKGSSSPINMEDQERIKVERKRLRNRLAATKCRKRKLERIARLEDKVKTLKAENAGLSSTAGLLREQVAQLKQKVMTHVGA
T3 sequence 2: T2 sequence 1

JUNB;BATF = target: T4, JUNB;BATF (Homo sapiens;Homo sapiens, UniProt P17275;Q16520 259-332;17-90, |)
T4 sequence 1: T3 sequence 1
T4 sequence 2: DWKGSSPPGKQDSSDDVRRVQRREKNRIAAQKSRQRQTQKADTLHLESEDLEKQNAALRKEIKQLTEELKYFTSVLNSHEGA

JUNB;NFE2 = target: T5, JUNB;NFE2 (Homo sapiens;Homo sapiens, UniProt P17275;Q16621 259-332;221-337, |)
T5 sequence 1: T3 sequence 1
T5 sequence 2: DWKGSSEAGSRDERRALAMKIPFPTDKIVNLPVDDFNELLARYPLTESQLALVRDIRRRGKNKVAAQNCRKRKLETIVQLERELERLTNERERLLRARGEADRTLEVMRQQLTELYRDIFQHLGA

JUNB;NFE2L1 = JUNB;NFE2L1 (Homo sapiens;Homo sapiens, UniProt P17275;Q14494 259-332;609-725, |)
Chain of JUNB;NFE2L1 (Q14494 other isoform, or with tags, fused parts or gaps |): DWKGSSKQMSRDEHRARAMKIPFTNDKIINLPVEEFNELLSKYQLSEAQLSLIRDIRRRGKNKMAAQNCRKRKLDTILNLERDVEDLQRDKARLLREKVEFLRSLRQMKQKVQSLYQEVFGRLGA

JUNB;HLF = target: T6, JUNB;HLF (Homo sapiens;Homo sapiens, UniProt P17275;Q16534 259-332;216-293, |)
T6 sequence 1: T3 sequence 1
T6 sequence 2: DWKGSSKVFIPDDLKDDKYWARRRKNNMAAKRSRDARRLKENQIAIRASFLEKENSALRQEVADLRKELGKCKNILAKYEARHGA

BATF2;ATF4 = BATF2;ATF4 (Homo sapiens;Homo sapiens, UniProt Q8N1L9;P18848 8-85;269-346, |)
Chain of BATF2;ATF4 (Q8N1L9 other isoform, or with tags, fused parts or gaps |, chain 1 of 2): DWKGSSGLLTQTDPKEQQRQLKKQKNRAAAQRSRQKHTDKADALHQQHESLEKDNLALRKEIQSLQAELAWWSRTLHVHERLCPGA
Chain of BATF2;ATF4 (P18848 other isoform, or with tags, fused parts or gaps |, chain 2 of 2): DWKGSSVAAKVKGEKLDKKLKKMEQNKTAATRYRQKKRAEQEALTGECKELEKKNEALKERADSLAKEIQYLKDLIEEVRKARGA

JUNB;FOSL1 = target: T7, JUNB;FOSL1 (Homo sapiens;Homo sapiens, UniProt P17275;P15407 259-332;96-169, |)
T7 sequence 1: T3 sequence 1
T7 sequence 2: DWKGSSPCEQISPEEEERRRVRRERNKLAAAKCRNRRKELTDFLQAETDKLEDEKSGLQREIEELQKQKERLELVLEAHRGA

JUNB;FOS = JUNB;FOS (Homo sapiens;Homo sapiens, UniProt P17275;P01100 259-332;128-201, |)
Chain of JUNB;FOS (P01100 other isoform, or with tags, fused parts or gaps |): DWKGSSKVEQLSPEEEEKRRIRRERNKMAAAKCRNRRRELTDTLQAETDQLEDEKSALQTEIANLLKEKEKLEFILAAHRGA

Row | Sequence | binding signal (BATF3;NFIL3) | binding signal (CEBPE;CEBPE) | binding signal (JUNB;CEBPE) | binding signal (JUNB;BATF) | binding signal (JUNB;NFE2) | binding signal (JUNB;NFE2L1) | binding signal (JUNB;HLF) | binding signal (BATF2;ATF4) | binding signal (JUNB;FOSL1) | binding signal (JUNB;FOS)
1 | ATGACGGAAT | 0.0076 relative CSI intensity (max = 1) | 0.00629 relative CSI intensity (max = 1) | 0.00513 relative CSI intensity (max = 1) | 0.002 relative CSI intensity (max = 1) | 0.0241 relative CSI intensity (max = 1) | 0.0118 relative CSI intensity (max = 1) | 0.00331 relative CSI intensity (max = 1) |  |  | 
2 | CCTGACGTCA | 0.00724 relative CSI intensity (max = 1) | 0.00701 relative CSI intensity (max = 1) | 0.00962 relative CSI intensity (max = 1) | 0.0101 relative CSI intensity (max = 1) | 0.0277 relative CSI intensity (max = 1) | 0.0112 relative CSI intensity (max = 1) | 0.00417 relative CSI intensity (max = 1) | 0.0186 relative CSI intensity (max = 1) | 0.00464 relative CSI intensity (max = 1) | 0.00331 relative CSI intensity (max = 1)
3 | ATGACGTCAT | 0.218 relative CSI intensity (max = 1) | 0.0521 relative CSI intensity (max = 1) | 0.104 relative CSI intensity (max = 1) | 0.784 relative CSI intensity (max = 1) | 1 relative CSI intensity (max = 1) | 1 relative CSI intensity (max = 1) | 1 relative CSI intensity (max = 1) | 0.216 relative CSI intensity (max = 1) | 0.3 relative CSI intensity (max = 1) | 0.188 relative CSI intensity (max = 1)
4 | ATGACGCAAT | 0.0474 relative CSI intensity (max = 1) | 0.259 relative CSI intensity (max = 1) | 0.333 relative CSI intensity (max = 1) | 0.00832 relative CSI intensity (max = 1) | 0.344 relative CSI intensity (max = 1) | 0.169 relative CSI intensity (max = 1) | 0.176 relative CSI intensity (max = 1) | 0.0339 relative CSI intensity (max = 1) | 0.00312 relative CSI intensity (max = 1) | 0.00347 relative CSI intensity (max = 1)
5 | ATGACGTAAT | 0.178 relative CSI intensity (max = 1) | 0.0888 relative CSI intensity (max = 1) | 0.0862 relative CSI intensity (max = 1) | 0.0325 relative CSI intensity (max = 1) | 0.12 relative CSI intensity (max = 1) | 0.116 relative CSI intensity (max = 1) | 0.537 relative CSI intensity (max = 1) | 0.119 relative CSI intensity (max = 1) | 0.017 relative CSI intensity (max = 1) | 0.00946 relative CSI intensity (max = 1)
6 | ATGATGCAAT | 0.0307 relative CSI intensity (max = 1) | 0.139 relative CSI intensity (max = 1) | 0.314 relative CSI intensity (max = 1) |  | 0.116 relative CSI intensity (max = 1) | 0.0453 relative CSI intensity (max = 1) |  | 0.0322 relative CSI intensity (max = 1) |  | 

Source: paper PMC5349851, “Combinatorial bZIP dimers display complex DNA-binding specificity landscapes”
